Records with an inconclusive call do not appear. Entries that show only a call come without a potency. Values without a mark were called inactive. Calls of active or inactive are those of the source. Unless noted, calls come from the whole dose curve; as a rule, active = well fitted curve in the direction sought with a large enough effect in the repeat runs; inconclusive = weak or mixed curves; inactive = no such curve, though single readings can be large; an effect the other way counts as inactive or inconclusive.
Assays:
[1] = qHTS assay to identify small molecule antagonists of the glucocorticoid receptor (GR) signaling pathway - cell viability counter screen (AID 720693); note: nearly all actives have a fitted effect of over 55% in size
[2] = qHTS assay for identifying genotoxic compounds that show differential cytotoxicity against isogenic chicken DT40 cell lines with known DNA damage response pathways - wild type cell line (AID 743012); note: nearly all actives have a fitted effect of over 60% in size; note: potency is the fitted concentration of half-maximal effect
How it was run: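 Endpoint: CellTiter-Glo luminescence, 30 min RT. Cells: wild type DT40, 300/well. Exposure: compounds in DMSO, 40 h, 37 C/5% CO2, after ~0.5 h pre-incubation.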

[3] = qHTS assay for identifying genotoxic compounds that show differential cytotoxicity against isogenic chicken DT40 cell lines with known DNA damage response pathways - Rev3 mutant cell line (AID 743014); note: nearly all actives have a fitted effect of over 55% in size; note: potency is the fitted concentration of half-maximal effect
[4] = qHTS assay for identifying genotoxic compounds that show differential cytotoxicity against isogenic chicken DT40 cell lines with known DNA damage response pathways - Rad54/Ku70 mutant cell line (AID 743015); note: nearly all actives have a fitted effect of over 60% in size; note: potency is the fitted concentration of half-maximal effect
[5] = qHTS assay to identify small molecule antagonists of the androgen receptor (AR) signaling pathway - cell viability counter screen (AID 743033; note: nearly all actives have a fitted effect of over 45% in size)
[6] = qHTS assay to identify small molecule antagonists of the androgen receptor (AR) signaling pathway using the MDA cell line - cell viability counter screen (AID 743041; note: nearly all actives have a fitted effect of over 45% in size)
How it was run: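 Viability read by CellTiter-Fluor fluorescence in the same wells as the antagonist screen, added after 15.5 h of a 16 h, 37C exposure. Human breast carcinoma MDA-kb2 AR-luc cells, compounds co-dosed with agonist R1881.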

[7] = qHTS assay to identify small molecule antagonists of the thyroid receptor (TR) signaling pathway - cell viability counter screen (AID 743064); note: nearly all actives have a fitted effect of over 50% in size
How it was run: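 GH3.TRE-Luc cells, 4 h pre-plating; cpd + T3 1 nM final; 37 °C 23.5 h; CellTiter-Fluor 30 min; fluorescence read.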

[8] = qHTS assay to identify small molecule antagonists of the thyroid receptor (TR) signaling pathway (AID 743065); note: series mostly up to about 70 µM; nearly all actives have a fitted effect of over 55% in size
How it was run: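 Antagonism measured as loss of luciferase signal in GH3 cells stably carrying a TRE-luciferase reporter, co-treated with compound and T3 (1 nM final) for 23.5 h at 37 C. Viability was read in the same well by CellTiter-Fluor.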

[9] = tested on: thyroid hormone receptor (rat, GH3 cells); assay: qHTS assay to identify small molecule agonists of the thyroid receptor (TR) signaling pathway (AID 743066; calls by dose curve)
[10] = target: Estrogen receptor (Homo sapiens) (UniProt P03372); assay: qHTS assay to identify small molecule antagonists of the estrogen receptor alpha (ER-alpha) signaling pathway (AID 743069; active = well fitted curve in the direction sought with a large enough effect in the signal ratio in the repeat runs, not every such curve was filed as active; the % refers to the signal ratio)
Chain of Estrogen receptor (Homo sapiens) (P03372 whole entry, looked up): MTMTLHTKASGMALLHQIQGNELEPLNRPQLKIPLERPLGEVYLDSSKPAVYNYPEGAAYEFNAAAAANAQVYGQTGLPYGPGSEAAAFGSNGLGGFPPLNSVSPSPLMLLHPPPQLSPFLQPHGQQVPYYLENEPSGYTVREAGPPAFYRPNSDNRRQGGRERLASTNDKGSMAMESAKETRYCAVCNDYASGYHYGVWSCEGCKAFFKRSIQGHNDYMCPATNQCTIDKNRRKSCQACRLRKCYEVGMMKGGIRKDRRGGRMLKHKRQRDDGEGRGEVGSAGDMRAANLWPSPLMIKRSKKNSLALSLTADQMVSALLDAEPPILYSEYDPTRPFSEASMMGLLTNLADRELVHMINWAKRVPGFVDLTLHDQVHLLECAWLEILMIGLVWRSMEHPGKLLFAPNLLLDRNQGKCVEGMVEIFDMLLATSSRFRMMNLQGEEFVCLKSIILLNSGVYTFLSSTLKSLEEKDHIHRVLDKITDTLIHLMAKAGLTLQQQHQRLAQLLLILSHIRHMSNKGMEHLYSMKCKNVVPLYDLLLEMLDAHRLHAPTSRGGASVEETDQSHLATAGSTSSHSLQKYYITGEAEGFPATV
How it was run: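 Antagonist mode: compounds in DMSO were co-added with 17beta-estradiol to ER-alpha-bla HEK293 cells (2% charcoal-stripped serum) and left 18 h at 37C. Reporter inhibition was measured as FRET fluorescence after 2 h LiveBLAzer substrate at room temperature.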

[11] = qHTS assay to identify small molecule antagonists of the estrogen receptor alpha (ER-alpha) signaling pathway - cell viability counter screen (AID 743074; calls by dose curve;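 note: HEK293 cells carrying ER-alpha-UAS-bla reporter stimulated with 17beta-estradiol; nearly all actives have a fitted effect of over 45% in size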)
[12] = target: Estrogen receptor (Homo sapiens) (UniProt P03372); assay: qHTS assay to identify small molecule agonists of the estrogen receptor alpha (ER-alpha) signaling pathway (AID 743075; calls by dose curve;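 note: HEK293 GripTite cells with ER-alpha and UAS-driven beta-lactamase reporter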)
[13] = target: Estrogen receptor (Homo sapiens) (UniProt P03372); assay: qHTS assay to identify small molecule agonists of the estrogen receptor alpha (ER-alpha) signaling pathway using the BG1 cell line (AID 743079); note: nearly all actives have a fitted effect of over 20% in size; note: potency is the fitted concentration of half-maximal effect
[14] = qHTS assay to identify small molecule antagonists of the estrogen receptor alpha (ER-alpha) signaling pathway using the BG1 cell line (AID 743080; calls by dose curve;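 note: BG1 cells stimulated with 17beta-estradiol alongside compound; series mostly up to about 70 µM; nearly all actives have a fitted effect of over 25% in size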)
How it was run: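 Seeding, 24 h rest, compound transfer from DMSO, 17beta-estradiol addition, 21.5 h incubation, CellTiter-Fluor (30 min, 37 C), then ONE-Glo (30 min, room temperature): this sequence was run on BG1-Luc-4E2 reporter cells.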

[15] = qHTS assay to identify small molecule antagonists of the estrogen receptor alpha (ER-alpha) signaling pathway using the BG1 cell line - cell viability counter screen (AID 743081);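 note: compound given together with 17beta-estradiol as the ER stimulus; series mostly up to about 70 µM; nearly all actives have a fitted effect of over 45% in size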
[16] = target: Aromatase (Homo sapiens) (UniProt P11511); assay: qHTS assay to identify aromatase inhibitors (AID 743083); note: series mostly up to about 70 µM; nearly all actives have a fitted effect of over 55% in size
Chain of Aromatase (Homo sapiens) (P11511 whole entry, looked up): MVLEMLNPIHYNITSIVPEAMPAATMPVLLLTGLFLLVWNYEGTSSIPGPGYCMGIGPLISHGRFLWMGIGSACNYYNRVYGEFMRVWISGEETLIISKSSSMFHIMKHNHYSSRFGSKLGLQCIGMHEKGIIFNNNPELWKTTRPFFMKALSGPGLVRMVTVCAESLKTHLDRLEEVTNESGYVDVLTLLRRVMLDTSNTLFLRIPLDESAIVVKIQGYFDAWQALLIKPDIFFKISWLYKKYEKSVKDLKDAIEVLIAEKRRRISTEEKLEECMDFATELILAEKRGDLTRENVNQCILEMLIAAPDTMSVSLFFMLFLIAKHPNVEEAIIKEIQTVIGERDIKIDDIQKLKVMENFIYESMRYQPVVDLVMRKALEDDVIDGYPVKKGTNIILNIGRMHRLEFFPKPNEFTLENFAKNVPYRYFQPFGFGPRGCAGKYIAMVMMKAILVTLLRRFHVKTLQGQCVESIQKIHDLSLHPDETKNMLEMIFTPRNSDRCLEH

Row | SMILES | outcome [1] | Potency [2] | Potency [3] | Potency [4] | outcome [5] | outcome [6] | Potency [7] | Potency [8] | Potency [9] | outcome [10] | Potency [11] | Potency [12] | Potency [13] | Potency [14] | outcome [15] | Potency [16]
1 | COC(=O)c1ccc(C(=O)O)cc1 | inactive | inactive | inactive | inactive | inactive | inactive | inactive | inactive | inactive | inactive | inactive | inactive | inactive | inactive | inactive | inactive
2 | CC1(C)S[C@@H]2[C@H](NC(=O)Cc3ccccc3)C(=O)N2[C@H]1C(=O)O (tested in a mixture with another compound) | inactive | inactive | inactive | inactive | inactive | inactive | inactive | – | – | inactive | inactive | inactive | inactive | inactive | inactive | inactive
3 | COC(=O)c1c(C)cc(O)c(C)c1O | inactive | 61.1 µM (active) | 54.5 µM (active) | 61.1 µM (active) | inactive | inactive | inactive | inactive | – | – | inactive | – | 68.6 µM (active) | inactive | inactive | inactive
4 | COc1cc2nc(N3CCN(C(=O)C4CCCO4)CC3)nc(N)c2cc1OC (configuration not stated) | inactive | inactive | inactive | inactive | inactive | inactive | – | inactive | inactive | inactive | inactive | inactive | inactive | inactive | inactive | inactive
5 | CC(=O)SC[C@@H](C)C(=O)N1CCC[C@H]1C(=O)N[C@@H](Cc1ccccc1)C(=O)O | inactive | inactive | inactive | inactive | inactive | inactive | inactive | – | – | inactive | inactive | inactive | inactive | inactive | inactive | inactive
6 | CCCC(C)C(O)CC (configuration not stated) | inactive | inactive | inactive | inactive | inactive | inactive | inactive | inactive | inactive | – | inactive | – | – | – | inactive | inactive
7 | C=CCn1cc[n+](C)c1 | inactive | inactive | inactive | inactive | inactive | inactive | – | inactive | inactive | inactive | inactive | inactive | inactive | inactive | inactive | inactive
8 | O=C(O)Cc1ccccc1Oc1ccc(Cl)cc1Cl | inactive | inactive | inactive | inactive | inactive | inactive | – | inactive | inactive | inactive | inactive | inactive | inactive | inactive | inactive | inactive
9 | CCCOc1ccc(C(=O)OCCN(CC)CC)cc1N | inactive | 9.44 µM (active) | 6.68 µM (active) | 13.3 µM (active) | inactive | inactive | inactive | – | inactive | – | inactive | – | – | – | – | inactive
10 | CCN1CCN(C(=O)N[C@@H](C(=O)N[C@@H]2C(=O)N3C(C(=O)O)=C(CSc4nnnn4C)CS[C@H]23)c2ccc(O)cc2)C(=O)C1=O | inactive | inactive | inactive | inactive | inactive | inactive | inactive | – | – | inactive | inactive | inactive | inactive | inactive | inactive | inactive
11 | CCN1CCN(C(=O)N[C@@H](C(=O)N[C@@H]2C(=O)N3[C@@H]2SC(C)(C)[C@H]3C(=O)O)c2ccccc2)C(=O)C1=O | inactive | inactive | inactive | inactive | inactive | inactive | inactive | inactive | inactive | inactive | – | inactive | inactive | inactive | inactive | inactive
12 | C=COCCCCO | inactive | inactive | inactive | inactive | inactive | inactive | – | inactive | inactive | inactive | inactive | inactive | inactive | inactive | inactive | inactive
13 | CN1CCN(C(=O)C2CCCCC2)CC1 | inactive | inactive | inactive | inactive | inactive | inactive | – | inactive | inactive | inactive | inactive | inactive | inactive | inactive | inactive | inactive
14 | CCC(=O)OCCOc1ccccc1 | inactive | inactive | inactive | inactive | inactive | inactive | – | inactive | inactive | inactive | inactive | inactive | inactive | inactive | inactive | inactive
15 | NC(=O)CC[C@@H](N)C(=O)O | inactive | inactive | inactive | inactive | inactive | inactive | inactive | inactive | inactive | – | inactive | – | – | – | inactive | inactive
16 | O=c1c(O)c(O)c1=O | inactive | inactive | inactive | inactive | inactive | inactive | inactive | inactive | inactive | – | inactive | – | – | – | inactive | inactive
17 | CC1(C)CC(N)CC(C)(C)N1 | inactive | inactive | inactive | inactive | inactive | inactive | inactive | inactive | inactive | – | inactive | – | – | – | inactive | inactive
18 | CNCCc1ccccn1 | inactive | inactive | inactive | inactive | inactive | inactive | inactive | inactive | inactive | – | inactive | – | – | – | inactive | inactive
19 | CC(C)(C)C(=O)CC(=O)C(C)(C)C | inactive | inactive | inactive | inactive | inactive | inactive | inactive | inactive | inactive | inactive | inactive | inactive | inactive | inactive | inactive | inactive
20 | CCC(C)(C)C | inactive | inactive | inactive | inactive | inactive | inactive | – | inactive | inactive | inactive | inactive | inactive | inactive | inactive | inactive | inactive

Source: PubChem BioAssay (Tox21)
